Whole data set: some 33,000 sequences, median “E-score (-0.5 to 0.5)” near -0.011, cut for the highest 2% near 0.28. Many of the other results were omitted from the sample, so the highest values are more common in it than they were.
target: T1, Gcr1 (UniProt P07261); experiment: PBM E-score (8-mer binding enrichment) (E-score (-0.5 to 0.5)); higher = stronger / more preferred TF binding; settings: protein concentration: 100 nM; construct: GST-full length
T1 sequence: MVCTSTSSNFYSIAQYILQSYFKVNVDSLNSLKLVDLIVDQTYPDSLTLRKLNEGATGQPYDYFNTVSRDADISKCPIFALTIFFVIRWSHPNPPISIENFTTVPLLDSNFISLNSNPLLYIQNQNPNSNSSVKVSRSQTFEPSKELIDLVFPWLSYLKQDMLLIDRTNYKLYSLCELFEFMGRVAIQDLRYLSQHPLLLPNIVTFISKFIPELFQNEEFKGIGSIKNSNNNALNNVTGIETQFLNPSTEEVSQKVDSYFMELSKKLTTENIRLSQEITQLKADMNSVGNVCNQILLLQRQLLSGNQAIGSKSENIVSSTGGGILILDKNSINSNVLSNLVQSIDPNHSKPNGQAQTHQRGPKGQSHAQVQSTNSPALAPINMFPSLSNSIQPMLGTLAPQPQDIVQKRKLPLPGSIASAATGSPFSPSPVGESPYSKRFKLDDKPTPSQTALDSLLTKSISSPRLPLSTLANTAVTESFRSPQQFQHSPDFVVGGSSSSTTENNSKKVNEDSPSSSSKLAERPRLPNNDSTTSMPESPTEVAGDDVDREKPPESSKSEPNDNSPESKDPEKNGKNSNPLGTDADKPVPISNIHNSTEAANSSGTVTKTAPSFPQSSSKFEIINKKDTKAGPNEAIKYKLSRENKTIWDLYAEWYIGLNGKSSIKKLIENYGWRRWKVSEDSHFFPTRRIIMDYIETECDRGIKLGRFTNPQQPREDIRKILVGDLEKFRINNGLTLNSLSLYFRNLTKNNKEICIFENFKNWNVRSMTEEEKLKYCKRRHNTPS
Experimental: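 Universal 'all 10-mer' protein binding microarrays (Agilent AMADID 015681) probed with GST-tagged S. cerevisiae TFs (full-length or DBD) made by in vitro transcription/translation (PURExpress), about 100-200 nM. Bound TF was detected with fluorescent anti-GST. Each ungapped 8-mer (which stands for itself and its reverse complement) is scored by the PBM enrichment score (E-score), a modified Wilcoxon-Mann-Whitney statistic from -0.5 to +0.5, computed with the Universal PBM Analysis Suite. Scale: above 0.35 generally sequence-specific binding.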

Sequence	PBM E-score
AGCCTTGA	-0.273
ACCCTAGT	-0.0547
GAGTGGAA	0.316
GAAGCGCA	0.129
TATTGCCA	0.00643
CGCCGCAG	0.103
AGTCTGCA	-0.179
GAGTGGCA	-0.0587
GAGCGTCA	0.0398
ACCGACGC	-0.0878
ACTATTTA	0.293
CCTCGGTC	-0.223
AAATTCAG	0.169
ATTAGACA	0.0379
ATTCCTAA	0.284
CGGGTTCA	-0.204
CACTTCTA	0.00557
ACTCTAAT	-0.029
CGAGTCCA	-0.051
TGAGCACA	-0.235
ATAGACGA	0.248
CGGGTTAC	-0.0158
GGTTCCCA	0.327
AAACCTAA	0.0813
TCAACTAA	-0.00686

Sequence	PBM E-score
ACTTTGCA	-0.0113
AGCACCCT	0.277
TCAAGGCA	-0.127
CTGGCGCA	-0.119
CGGATCAG	0.11
AAAAGACG	0.131
TTTCCAAA	0.178
AAATTGGG	0.295
GTGGGGTA	0.286
CTTCCTCA	0.264
ACCTATCC	0.0168
ATGTACAC	0.00539
GATCCCCC	0.176
GAGGCGCC	0.302
GGCCCGCA	-0.0485
ACTGGGAT	0.0877
GCGGCACC	0.324
ATGGAACG	-0.0103
GACTTCAA	-0.0566
ATGATTCA	-0.105
TTGTGAAA	0.0169
CGCTAGTC	-0.153
CCATTCCC	-0.0773
ACAGGAAA	0.125
TGCAGCCA	0.00515

Sequence	PBM E-score
GCAGCTGA	0.336
AGCAGGAC	-0.0439
TGAAACAA	0.0585
CACTCCAG	0.0875
GCTTCCCA	0.386
GATGCCCA	0.378
GGGCTCAC	-0.096
CACGCAGA	-0.137
ACACGAAT	0.319
ATGAAATG	0.104
CGGCATAC	-0.113
ACGGTGGG	0.116
GCTACCAA	0.179
GGGTGCCA	0.414
CCTGCCAC	0.0404
CACGCCGC	0.151
AAAATGCG	0.143
AGTCCTCG	-0.0287
CTGTGGGC	0.0855
GAAGCAGC	0.24
GGATGCCC	0.464
ATGGTGCC	0.227
CGGGACCA	0.00102
CTATCGAC	-0.0454
GGGATAAC	0.0951

Sequence	PBM E-score
CATTTGGC	-0.0265
AGTAGAAC	0.0351
TAAAGGAA	0.314
ACCTATAT	0.194
ATTAGTGC	-0.00168
AAAAGTGA	0.0915
ACGCCTCA	-0.137
CGATCAAG	-0.0812
GGTTCCAA	0.391
GCATCAAC	0.15
ATGGCGCA	-0.122
GCGCATCC	0.331
ACCCTGAA	0.192
CAGGAATG	0.115
ACTTGACT	-0.0523
ACCGCCTC	-0.14
CACAGAGG	-0.185
AGCACCCA	0.351
GTGCACTA	-0.146
ACCTGTAT	0.322
ATTTGGAG	0.0526
CCGCAAAA	0.0921
CAACAGGA	0.226
ATTGTGAG	-0.17
ATGTGAAA	-0.0826

Sequence	PBM E-score
CGCAGCTC	0.09
ACGGGAAG	0.112
GAGGAACC	0.318
ATGGATCC	0.278
CCCAAATC	0.238
AGCATCCC	0.33
CGTAAGAG	-0.199
GTGACATA	0.217
CGAGCCTC	-0.0914
ACGTCCCC	-0.0668
CCACCCTC	-0.00165
GAAAGAGA	-0.038
ACTACTCG	0.0127
CACCCGGA	0.136
AACATCCC	-0.109
TCCCGCAA	0.0539
ATGGCTTG	-0.236
CAGTGGTA	0.115
AGTTCGAA	-0.0147
CAAACTGA	0.105
AATTCCCC	0.0615
GCCACTAC	0.305
ACACAATA	0.0111
AGTGGTGA	0.0333
CGCATCCG	0.221

Sequence	PBM E-score
CAGCATCG	0.0157
CGCCGCGC	0.137
ACACTAAG	-0.00776
AAGCACCT	0.106
CGGCGCCC	0.359
GCGCGCCC	0.0734
AGCAACCT	0.316
CTTCCAGC	0.123
AATACAAG	0.293
GACAGCTA	-0.113
CTGGCTGC	0.35
GAATCCCA	0.367
AATCTGGC	0.0826
GCTTCTAC	0.301
AGGGATCA	-0.054
AGCTCGCG	-0.0019
AAATCGCA	-0.021
AGGAAGTC	0.337
CGGGTTCC	0.411
TCACTGGA	0.219
CGGCCCCC	0.0724
CGCTGCTA	0.155
ACTTCCGA	0.0686
CCTGGGCA	-0.022
GGAACCCC	0.394

Sequence	PBM E-score
CCGGACGG	-0.116
CGCTTCAG	0.0898
CTGGATGA	0.0353
AGGAATCA	0.144
AGCCTCTA	0.0722
CTCCGCAA	0.0291
ATAGCTTC	0.249
CACAGGAA	0.118
AAGAAGCC	0.401
GCTGGACA	-0.0923
ATAATTAC	0.0678
CCCACAAA	0.305
GCGGCGAC	0.148
AAGCAGCT	0.33
AGTGGAAT	0.39
CCGCATCA	0.103
ACTCACCC	-0.126
CTGGAACA	-0.0357
TCTAAGAA	0.0856
TAAACCGA	-0.235
CCCGCGAC	-0.167
CGGCGCTA	-0.00295
AAAGCGCG	-0.0766
